These results are taken from PubChem BioAssay (EPA / NIEHS).

A short description of assay [1]: ATG_XTT_Cytotoxicity: Cytotoxicity Assessment in the Attagene TRANS-FACTORIAL HepG2 Assay (AID 2283584). In a few lines:
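XTT readout of cell number in transfected HepG2 cells, 24 h post-dosing; DMSO serves as negative control and baseline, with activity taken as loss of viability signal.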

Read-out in assay [2]: solute carrier (SLCO1B1), SLCO1B1 (gene 10599)
Briefly: LTEA_HepaRG_SLCO1B1: Life Technologies and Expression Analysis (LTEA) Assay for solute carrier (SLCO1B1) using HepaRG (AID 2283530; active means hit-call score of the fitted dose curve at least 0.9, where 1 is the maximum; inactive means score below 0.9). To be noted: mRNA level, 48 h; actives raise or lower the signal. In a few lines:
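SLCO1B1 transcript read by qRT-PCR (Fluidigm arrays), normalized to three housekeeping genes, after 48 h chemical exposure of HepaRG cells; bidirectional concentration-response fitting versus 0.5% DMSO baseline. Eight-point half-log series, maximum 100 uM.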

Read-out in assay [3]: sulfotransferase 2A1 (SULT2A1), SULT2A1 (gene 6822)
The experiment in a line: LTEA_HepaRG_SULT2A1: Life Technologies and Expression Analysis (LTEA) Assay for sulfotransferase 2A1 (SULT2A1) using HepaRG (AID 2283531; active means hit-call score of the fitted dose curve at least 0.9, where 1 is the maximum; inactive means score below 0.9). To be noted: mRNA level, 48 h; actives raise or lower the signal. In a few lines:
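HepaRG, 48 h chemical exposure, 8-pt half-log curve from 100 uM in 0.5% DMSO, duplicates. Readout: TaqMan qRT-PCR of SULT2A1 mRNA, housekeeping-normalized. Bidirectional fit vs DMSO baseline.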

Read-out in assay [4]: Transforming Growth Factor (TGFA), TGFA (gene 7039)
The experiment in a line: LTEA_HepaRG_TGFA: Life Technologies and Expression Analysis (LTEA) Assay for Transforming Growth Factor (TGFA) using HepaRG (AID 2283532; active means hit-call score of the fitted dose curve at least 0.9, where 1 is the maximum; inactive means score below 0.9). To be noted: mRNA level, 48 h; actives raise or lower the signal. A digest of the protocol: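 qRT-PCR read-out of TGFA transcript, normalized to three housekeeping genes, fitted bidirectionally against 0.5% DMSO baseline. Human HepaRG cultures received chemicals for 48 h at eight half-log concentrations, top 100 uM.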

Read-out in assay [5]: Transforming Growth Factor (TGFB1), TGFB1 (gene 7040)
Briefly: LTEA_HepaRG_TGFB1: Life Technologies and Expression Analysis (LTEA) Assay for Transforming Growth Factor (TGFB1) Transporter using HepaRG (AID 2283533; active means hit-call score of the fitted dose curve at least 0.9, where 1 is the maximum; inactive means score below 0.9). To be noted: mRNA level, 48 h; actives raise or lower the signal. In a few lines: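 qRT-PCR readout of TGFB1 transcript in HepaRG lysates, normalized to three housekeeping genes; gain or loss of signal fitted relative to 0.5% DMSO vehicle. Exposure: 48 h, 8-point curve from 100 uM, duplicate wells.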

Read-out in another assay: TIMP1, TIMP1 (gene 7076)
Briefly: LTEA_HepaRG_TIMP1: Life Technologies and Expression Analysis (LTEA) Assay for TIMP1 using HepaRG (AID 2283534; active means hit-call score of the fitted dose curve at least 0.9, where 1 is the maximum; inactive means score below 0.9). To be noted: mRNA level, 48 h; actives raise or lower the signal. A digest of the protocol: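 HepaRG, 48 h exposure, 8-pt half-log series from 100 uM in 0.5% DMSO, duplicates; TIMP1 transcript by Fluidigm qRT-PCR, housekeeping-normalized; bidirectional curve fit vs DMSO baseline.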

Read-out in assay [6]: Tumor necrosis factor receptor 1 (TNFRSF1A), TNFRSF1A (gene 7132)
The experiment in a line: LTEA_HepaRG_TNFRSF1A: Life Technologies and Expression Analysis (LTEA) Assay for Tumor necrosis factor receptor 1 (TNFRSF1A) using HepaRG (AID 2283535; active means hit-call score of the fitted dose curve at least 0.9, where 1 is the maximum; inactive means score below 0.9). To be noted: mRNA level, 48 h; actives raise or lower the signal. A digest of the protocol: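 HepaRG, 48 h plating then 48 h chemical exposure, serum-free induction media; 8-pt CRC from 100 uM, half-log, 0.5% DMSO vehicle, duplicates. Readout: TaqMan qRT-PCR (Fluidigm), housekeeping-gene normalized; bidirectional fit vs DMSO.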

Read-out in assay [7]: Thyroid Hormone Responsive (THRSP), THRSP (gene 7069)
The experiment in a line: LTEA_HepaRG_THRSP: Life Technologies and Expression Analysis (LTEA) Assay for Thyroid Hormone Responsive (THRSP) using HepaRG (AID 2283536; active means hit-call score of the fitted dose curve at least 0.9, where 1 is the maximum; inactive means score below 0.9). To be noted: mRNA level, 48 h; actives raise or lower the signal. In a few lines: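 qRT-PCR read-out (Fluidigm TaqMan), housekeeping-normalized (ACTB/GAPDH/POLR2A). HepaRG, 48 h chemical exposure, 8-pt half-log series from 100 uM in 0.5% DMSO, duplicates. Bidirectional curve fit vs 0.5% DMSO baseline.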

A short description of assay [8]: LTEA_HepaRG_LDH_cytotoxicity: Cytotoxicity Assessment in the Life Technologies and Expression Analysis (LTEA) Assay (AID 2283563).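 On AC50: LDH activity released into spent culture medium as a marker of cell death.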 A digest of the protocol: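 HepaRG (human liver line), 48 h exposure, 8-pt half-log series from 100 uM, 0.5% DMSO vehicle, duplicates. Read-out: LDH in spent medium. Positive-direction fit vs DMSO baseline.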
Assay [9] is described as follows: Tanguay_ZF_120hpf_MORT_legacy: (Legacy) Oregon State University Tanguay Lab 120 Hour Post-fertilization zebrafish Assay for Mortality (AID 2283633). In a few lines: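 Brightfield scoring of embryo death (binary) at 24 and 120 hpf; static exposure 6–120 hpf, 28C, sealed and foil-covered. Pronase-dechorionated 5D wild-type larvae, single embryo per well. DMSO 0.64% v/v; trimethyltin chloride 5uM positive control.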

A short description of assay [10]: Tanguay_ZF_120hpf_YSE_legacy: (Legacy) Oregon State University Tanguay Lab 120 Hour Post-fertilization zebrafish Assay for Yolk Sac Edema (AID 2283634).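 On AC50: actives raise the incidence of yolk sac edema above the DMSO baseline.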 A digest of the protocol: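 Binary brightfield scoring of yolk sac edema at 120 hpf; DMSO baseline, gain-of-signal fitting. Dechorionated 5D larvae, one per well, static exposure 6–120 hpf, 28C, 0.64% DMSO. Dead embryos not scored.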

A short description of assay [11]: TOX21_p53_BLA_p3_viability: Viability Assessment in the Tox21 HCT-116 p53 Agonism Beta-lactamase Assay, Phase 3 (AID 2283593).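 Further: cells exposed to compound for 16 h before reading.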 In a few lines: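 HCT116 cells, 4000/well, dosed 5 h after plating by pin transfer (217-fold dilution from DMSO stock) and incubated 16 h at 37C, 5% CO2. Viability read as ATP luminescence with CellTiter-Glo after 30 min at room temperature.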

The nature of assay [12]: TOX21_p53_BLA_p5_viability: Viability Assessment in the Tox21 HCT-116 p53 Agonism Beta-lactamase Assay, Phase 5 (AID 2283600). A digest of the protocol:
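ATP luminescence (CellTiter-Glo, 30 min, RT) served as the viability read-out, with loss of signal indicating cytotoxicity. Compounds in DMSO were pinned at a 217-fold dilution onto 4000 cells/well and incubated 16 h, 37C.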

Read-out in assay [13]: Cellular tumor antigen p53 (Homo sapiens) (UniProt P04637)
The experiment in a line: LTEA_HepaRG_TP53: Life Technologies and Expression Analysis (LTEA) Assay for Tumor Protein P53 (TP53) using HepaRG (AID 2283537; active means hit-call score of the fitted dose curve at least 0.9, where 1 is the maximum; inactive means score below 0.9). To be noted: mRNA level, 48 h; actives raise or lower the signal. In a few lines:
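Gain or loss of TP53 mRNA signal is scored relative to 0.5% DMSO after 48 h chemical treatment of HepaRG liver cells, tested in duplicate at eight half-log concentrations up to 100 uM.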

A short description of assay [14]: TOX21_p53_BLA_p2_viability: Viability Assessment in the Tox21 HCT-116 p53 Agonism Beta-lactamase Assay, Phase 2 (AID 2283591).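 Further: actives lower the ATP signal meaning cytotoxicity.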 In a few lines: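 HCT116 p53-bla cells, 4000/well, dosed after 5 h plating (217-fold dilution of DMSO stocks) and incubated 16 h at 37C. Viability taken as cellular ATP by CellTiter-Glo luminescence after 30 min RT; signal loss marks cytotoxicity.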

Assay [15] has as its target Cellular tumor antigen p53 (Homo sapiens) (UniProt P04637). Briefly: TOX21_p53_BLA_p2_ratio: Tox21 HCT-116 p53 Agonism Beta-lactamase Assay, Ratio, Phase 2 (AID 2283592). In a few lines: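 Readout: blue/green (460/530 nm) FRET emission ratio after 2 h CCF4-AM loading at room temperature, excitation 405 nm. HCT116 p53 bla cells, 16 h compound exposure at 37C, 5% CO2; agonist direction fitted against DMSO baseline.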

Assay [16] shares this target. Briefly: TOX21_p53_BLA_p3_ratio: Tox21 HCT-116 p53 Agonism Beta-lactamase Assay, Ratio, Phase 3 (AID 2283596). A digest of the protocol:
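Cells were seeded at 4000/well, rested 5 h at 37C, then dosed with DMSO compound solutions (217-fold dilution) for 16 h. CCF4-AM substrate was loaded for 2 h at room temperature, and the 460/530 nm emission ratio was fitted for gain of signal versus DMSO.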

For assay [17] the target is unchanged. Briefly: TOX21_p53_BLA_p5_ratio: Tox21 HCT-116 p53 Agonism Beta-lactamase Assay, Ratio, Phase 5 (AID 2283599). In a few lines:
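HCT-116 p53-bla cells (4000/well) plated 5 h, dosed with compound (217-fold DMSO dilution) for 16 h at 37 C; CCF4-AM substrate 2 h at room temperature. Activity is the 460/530 nm emission ratio (405 nm excitation), fitted in gain-of-signal direction versus DMSO.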

Assay [18] shares this target. Briefly: TOX21_p53_BLA_p4_ratio: Tox21 HCT-116 p53 Agonism Beta-lactamase Assay, Ratio, Phase 4 (AID 2283601). In a few lines:
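HCT-116 p53 beta-lactamase reporter cells (4000/well) preincubated 5 h, then compound (217-fold dilution of DMSO stock) for 16 h at 37C. CCF4-AM substrate added 2 h at room temperature; 460/530 nm emission ratio fitted upward versus DMSO.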

Structures are written as SMILES. Records with an inconclusive call do not appear. The source made the active and inactive calls. How the source made its calls, unless noted: active means hit-call score of the fitted dose curve at least 0.9, where 1 is the maximum; inconclusive means response in the unintended direction; inactive means score below 0.9.

Sequence of Cellular tumor antigen p53 (Homo sapiens) (P04637 whole entry, looked up): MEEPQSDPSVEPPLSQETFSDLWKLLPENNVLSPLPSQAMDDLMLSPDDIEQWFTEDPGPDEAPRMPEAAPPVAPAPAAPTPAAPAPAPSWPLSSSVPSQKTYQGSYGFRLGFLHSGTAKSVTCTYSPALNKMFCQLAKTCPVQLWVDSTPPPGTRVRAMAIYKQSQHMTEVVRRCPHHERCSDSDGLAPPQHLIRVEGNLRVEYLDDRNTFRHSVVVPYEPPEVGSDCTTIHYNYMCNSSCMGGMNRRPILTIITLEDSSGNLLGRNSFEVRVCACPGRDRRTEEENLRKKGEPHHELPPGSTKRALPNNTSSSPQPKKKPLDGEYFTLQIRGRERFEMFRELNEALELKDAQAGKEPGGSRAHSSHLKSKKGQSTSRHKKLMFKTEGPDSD

`O=C1C=CC(=O)N1c1cccc(N2C(=O)C=CC2=O)c1`: in [1], the call was inactive.

Consider `C=Cc1ccc(O)c(OC)c1`, for which the compound was classed as inactive in [1].

As to `CCN(CCC#N)c1ccccc1`, the call in assay [1] was inactive.

Broadly, the AC50 is the concentration giving half of the maximal activity seen. In the case of `CN(Cc1cnc2nc(N)nc(N)c2n1)c1ccc(C(=O)N[C@@H](CCC(=O)O)C(=O)O)cc1`, the outcome in assay [2] is “inactive”; in assay [4], “inactive”; in assay [5], “inactive”; with TIMP1, TIMP1 (gene 7076) it was “inactive”; in [6] it was “inactive”; in assay [8] it was “inactive”. In addition, the call in assay [1], in assay [9] and in [10] was inactive. Further, the results for the half-maximal activity concentration (AC50) in assay [3] and in assay [7] were 0.266 µM (active) and 0.167 µM (active), respectively.

Take `CC1CCC(C(=O)O)CC1` (stereo not drawn): in assay [1], the outcome was inactive.

As for `O=C1NS(=O)(=O)c2ccccc21`, the outcome was “inactive” in assay [2]; “inactive” in assay [3]; “inactive” in assay [4]; “inactive” in assay [5]; “inactive” with TIMP1, TIMP1 (gene 7076); “inactive” in [6]. Moreover, the compound was classed as inactive in [7], in assay [8], in assay [1], in assay [9] and in assay [10].

For the compound `CCCCCCCCCCCCCCC`, the outcome is “inactive” in [2]; “inactive” in assay [3]; “inactive” in [4]; “inactive” in assay [5]; “inactive” in the assay with TIMP1, TIMP1 (gene 7076); “inactive” in assay [6]. Also, the outcome in assay [7], in [8], in assay [1], in assay [9] and in assay [10] was inactive.

Consider `C/C=C/C(=O)C1=C(C)CCCC1(C)C`, for which the compound was called inactive in assay [1].

Regarding `CCOC(OCC)C(=O)c1ccccc1`, the compound was called inactive in assay [1].

On to `CCOC=O`, for which the result in [1] was inactive.

`CCc1cccc(CC)c1NC(=O)C(=O)O`: the compound was called inactive in assay [1].

Take `CN(C)CCOC(c1ccccc1)c1ccccc1`: the outcome was “inactive” in assay [2]; “inactive” in [3]; “inactive” in assay [4]; “inactive” in assay [5]; “inactive” with TIMP1, TIMP1 (gene 7076); “inactive” in assay [6]. Moreover, the call in [8], in assay [1], in assay [11], in [12] and in assay [9] was inactive. The figures for the half-maximal activity concentration (AC50) in assay [7] and in assay [10] were 58.4 µM (active) and 15.4 µM (active), respectively.

On to `O=C(CCCN1CCC(O)(c2ccc(Cl)cc2)CC1)c1ccc(F)cc1`, for which the half-maximal activity concentration (AC50) is 82.6 µM (active) in assay [2]; 95.2 µM (active) in assay [3]; 79.2 µM (active) in assay [4]; 73.6 µM (active) in [5]; 82.1 µM (active) in [6]; 79.1 µM (active) in assay [13]. Moreover, the AC50 was 73.6 µM (active) in [8] and 13.1 µM (active) in [10]. For the same compound, the outcome in the assay with TIMP1, TIMP1 (gene 7076) is “inactive”; in assay [7] it was “inactive”; in assay [1], “inactive”; in assay [14] it was “inactive”; in assay [15], “inactive”; in assay [11] it was “inactive”. Further, the outcome in assay [16], in [17], in [12], in assay [18] and in [9] was inactive.
